Bioassay records (PubChem)
An excerpt weighted towards active compounds, which were near 1.6% of everything screened.
KCNQ2 enhance: potentiators of rat KCNQ2 potassium channel; CHO-K1 KCNQ2, FluxOR thallium flux fluorescence; stronger effect = higher value; hit rate 0.54% among 310,000; B-score at 10 µM;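 active means fluorescence ratio B-score at least 3 SD of library B-scores, with initial fluorescence B-score within 3 of them, cut at about 5.3 in these data; same plate scores as AID 2156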;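 further: B-score of peak minus minimum over baseline fluorescence ratio after K+ and Tl+ stimulus; positive B-score means potentiation of KCNQ2 with more thallium influx and brighter signal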
Target sequence (O88943 whole entry, looked up): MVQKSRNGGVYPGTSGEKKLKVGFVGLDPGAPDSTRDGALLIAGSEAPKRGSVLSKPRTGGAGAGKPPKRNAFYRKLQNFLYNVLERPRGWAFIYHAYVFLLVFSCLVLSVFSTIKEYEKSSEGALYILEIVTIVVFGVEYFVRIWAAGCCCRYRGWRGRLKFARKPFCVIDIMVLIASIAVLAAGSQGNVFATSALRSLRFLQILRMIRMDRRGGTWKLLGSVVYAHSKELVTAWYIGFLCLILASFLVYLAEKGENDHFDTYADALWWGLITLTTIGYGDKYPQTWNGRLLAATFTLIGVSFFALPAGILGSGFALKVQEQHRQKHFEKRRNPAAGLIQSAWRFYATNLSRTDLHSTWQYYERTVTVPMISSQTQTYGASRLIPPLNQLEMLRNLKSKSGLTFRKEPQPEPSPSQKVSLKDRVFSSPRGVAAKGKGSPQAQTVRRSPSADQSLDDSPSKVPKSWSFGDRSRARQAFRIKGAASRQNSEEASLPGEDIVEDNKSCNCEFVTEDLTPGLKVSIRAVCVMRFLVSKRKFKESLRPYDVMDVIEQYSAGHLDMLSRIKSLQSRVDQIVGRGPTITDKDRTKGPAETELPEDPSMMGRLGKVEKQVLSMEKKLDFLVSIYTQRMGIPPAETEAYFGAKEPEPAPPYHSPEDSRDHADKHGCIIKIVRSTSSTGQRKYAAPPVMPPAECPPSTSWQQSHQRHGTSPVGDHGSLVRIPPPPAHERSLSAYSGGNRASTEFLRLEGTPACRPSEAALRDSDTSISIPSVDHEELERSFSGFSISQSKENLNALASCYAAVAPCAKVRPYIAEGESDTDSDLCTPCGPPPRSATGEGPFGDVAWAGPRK
KCNQ2 block: rat KCNQ2 potassium channel inhibitors, primary screen, cell-based, CHO-K1, FluxOR thallium flux, B-score; hit rate 1.1% among 310,000; AID 2156, 2009; Potassium voltage-gated channel subfamily KQT member 2 (Rattus norvegicus), O88943; 20 min; stronger effect = lower value; B-score at 10 µM;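 active means fluorescence ratio B-score at most minus 3 library SDs, with starting brightness B-score within 2 library SDs, cut at about -5.5 in these data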
Of the large screens only hits and unclear results are named; the others gave an inactive call.

CCOC(=O)CSc1nc2ccccc2c(=O)n1CC1CCCC1	KCNQ2 block -6.1
Cc1nc(C)c(C(=O)N2CCCC(C(=O)c3ccc(Cl)cc3C)C2)s1 (stereo not given)	none (no result: KCNQ2 enhance)
COc1ccc(C(=O)NNC(=O)OC(C)(C)C)cc1	none (no result: KCNQ2 enhance)
O=C(CCN1CCOCC1)c1ccc(Cl)cc1	none (no result: KCNQ2 enhance)
COc1ccc(N2C(=O)CSC23C(=O)N2c4c(cccc43)C(C)=CC2(C)C)cc1 (stereo not given)	KCNQ2 block -6.18
CC1=Nc2ccccc2N=C(NC(=O)CN2CCN(c3ccccc3)CC2)C1c1ccccc1 (stereo not given)	KCNQ2 block -6.5
O=C(/C=C/c1ccc([N+](=O)[O-])cc1)NCCSc1ccccc1	none
O=C(C1=C[C@H](C2CCCCC2)C[C@H](OCc2ccc(CO)cc2)O1)N1CCN(Cc2ccccc2)CC1	KCNQ2 block -6.7
COc1ccc(C)cc1NC(=O)CNC(c1ccccc1)c1ccc(C)cc1 (stereo not given)	none (no result: KCNQ2 enhance)
COc1ccc(C(=O)Nn2c(SCc3cccc([N+](=O)[O-])c3)nc3ccccc3c2=O)cc1	none (no result: KCNQ2 enhance)
Cc1oc2ccc(OCc3ccccc3Cl)cc2c1C(=O)O	none
CCOC(=O)CSc1ncc(OC)c(Sc2ccc(Cl)cc2)n1	none (no result: KCNQ2 enhance)
CN(C)S(=O)(=O)c1cccc(CNCC2COc3ccccc3O2)c1 (stereo not given)	none (no result: KCNQ2 enhance)
O=C(NCCOc1ccc(Cl)cc1)c1ccc2ccccc2n1	KCNQ2 block -6.3
O=P(Cc1ccccc1)(c1ccccc1)c1ccccc1	none (no result: KCNQ2 enhance)
Cc1[nH]n(-c2ccccc2)c(=O)c1Sc1ccc(Cl)cc1	none
COc1cc(C)nc(-c2csc(C)n2)n1	none
CCN(CC)C(=O)Cn1cc(S(=O)(=O)CC(=O)Nc2ccc(C(N)=O)cc2)c2ccccc21	none (no result: KCNQ2 enhance)
CCN1CCc2c(sc(NC(=O)c3ccc(S(=O)(=O)N4CCCCCC4)cc3)c2C(=O)NC)C1	none (no result: KCNQ2 enhance)
COc1ccc(CCNC(=O)c2ccc(CS(=O)Cc3ccc(C)cc3)o2)cc1OC (stereo not given)	none
COc1cc2c(cc1OC)CN(c1ccc(-c3ccccc3OC)nn1)CC2	none (no result: KCNQ2 enhance)
COc1ccccc1OCC(=O)N1CCCC(Nc2ccc(C)c(C)c2)C1 (stereo not given)	none (no result: KCNQ2 enhance)
O=C1CC(=O)N(CCNc2ncc(C(F)(F)F)cc2Cl)C(=O)N1	none
COc1ccccc1C(=O)NCCSCc1ccccc1Cl	KCNQ2 block -6.4
CCOC(=O)/C(C(=O)Nc1ccc(Br)cc1)=C1/NC(C)(C)Cc2ccccc21	none (no result: KCNQ2 enhance)
COc1ccc(/C=C(\NC(=O)c2ccc([N+](=O)[O-])cc2)C(=O)NCCCn2ccnc2)cc1	none (no result: KCNQ2 enhance)
CS(=O)(=O)N1CCN(c2ccccc2[N+](=O)[O-])CC1	none
COCCOCCn1c(/C=C/c2ccccc2)nc2ccccc21	none (no result: KCNQ2 enhance)
CCOC(=O)N1CCC(NS(=O)(=O)c2cc(Br)cc3c2N(C(=O)CC)CC3)CC1	none
O=C(NCC1CCCO1)c1ccc(NC(=O)c2cc(F)c(F)cc2Cl)cc1 (stereo not given)	none (no result: KCNQ2 enhance)
CC(C)C(NC(=O)c1ccco1)C(=O)NC1CCCCCC1 (stereo not given)	none
COc1cc(NC(=O)c2cccs2)c(OC)cc1NC(=O)CCn1nnc2ccccc21	none (no result: KCNQ2 enhance)
Cc1ccc(S(=O)(=O)NCCC(=O)Nc2ccc(C)cc2C(=O)c2ccccc2)cc1	KCNQ2 enhance 5.4
CC(=O)N1CCN(c2ccccc2NC(=O)COc2cc(C)ccc2C(C)C)CC1	KCNQ2 block -7.76
COC(CNc1ncnc2c1cnn2C)OC	none
COc1ccc(NC(=O)Cn2cnc3sc(C)c(S(=O)(=O)N4CCOCC4)c3c2=O)cc1Cl	none (no result: KCNQ2 enhance)
Cc1ccc(NC(=O)NCC2CCN(Cc3cccc(Cl)c3)CC2)c(Cl)c1	KCNQ2 enhance 6.48
O=C(CSCc1ccc(Cl)cc1)NN=C1CCCC1	KCNQ2 enhance 6.83
Cc1ccc2c(c1)N/C(=C(\C=C(/Cl)[N+](=O)[O-])[N+](=O)[O-])N2	KCNQ2 block -6.8
O=S(=O)(Nc1ccc(N2CCOCC2)cc1)c1c(F)cc(F)cc1Br	none
CC(C)(C)NC(=O)C(=O)NNC(=O)COc1ccc(Br)cc1	KCNQ2 enhance 6.2
COc1cc(/C=C2\CCn3c2nc2cc(C(=O)O)ccc2c3=O)ccc1OC(F)F	none (no result: KCNQ2 enhance)
CCOC(=O)c1cc(-c2ccco2)nc2c1c(C)nn2-c1ccccc1	KCNQ2 block -6
Cc1occc1C(=O)N1CCN(S(=O)(=O)c2ccccc2)CC1	none (no result: KCNQ2 enhance)
CCOP(=O)(OCC)c1nc(-c2cccc3ccccc23)oc1N1CCCCC1	KCNQ2 block -6.08
O=C(NC1=C(Nc2ccc(Cl)cc2)C(=O)c2ccccc2C1=O)c1ccccc1	none (no result: KCNQ2 enhance)
CCn1nc(C(=O)OCC(=O)NC(C)C)c2ccccc2c1=O	none (no result: KCNQ2 enhance)
CC(C)C(CCNC(=O)CN1C(=O)c2ccccc2C1=O)c1ccco1 (stereo not given)	none (no result: KCNQ2 enhance)
COc1ccc(CCNC(=O)COc2cc(O)c3c(c2)OC(C)(C)CC3=O)cc1OC	none
CO/C=C\C=C/c1nnn(-c2ccc(Cl)cc2)n1	KCNQ2 block -6.86
Clc1cccc(NCc2nnc(SCc3ccccc3Cl)o2)c1	none (no result: KCNQ2 enhance)
CCOC(=O)N1CCN(CCC(=O)c2ccc(Cl)cc2)CC1	KCNQ2 block -6.7
CCCC(=O)Nc1ccc(C#Cc2ccccc2)cc1	none (no result: KCNQ2 enhance)
COc1cc(C(=O)NCc2ccc(S(N)(=O)=O)cc2)ccc1OCC(=O)Nc1cccc(C(F)(F)F)c1	none
COCCn1c(SCc2cccc([N+](=O)[O-])c2)nc2ccccc2c1=O	none (no result: KCNQ2 enhance)
COc1cccc(C(=O)Nc2nc(-c3ccccc3)c(-c3ccccc3)o2)c1	none
COc1ccccc1CN(C)C(=O)c1sccc1-c1ccccc1	KCNQ2 block -6.5
COCCn1c(SCC(=O)NC2CCCCC2)nnc1-c1ccncc1	none
CCCCN=C(Nc1ccc(Cl)cc1)c1cccnc1	none
Cc1ccc(C)c(-c2cc(C(=O)Nc3cccnc3)c3ccccc3n2)c1	KCNQ2 block -6.3
Cc1cccc(N2CCN(C(=O)c3cn(C)c(=O)c4c3c3ccccc3n4C)CC2)c1C	none (no result: KCNQ2 enhance)
COc1ccccc1CNC(=O)C1CCCN(S(=O)(=O)c2ccc3c(c2)CC(C)N3C(C)=O)C1 (stereo not given)	KCNQ2 block -6.92
CCN(CC(=O)Nc1c(F)cccc1F)C(=O)CNC(=O)c1cccc(C)c1	none
O=C(COc1ccccc1)NCC(c1ccco1)N1CCN(c2ccccc2F)CC1 (stereo not given)	KCNQ2 block -7
CC(C)(C#CCN1CCCCC1)OCCOC(c1ccccc1)c1ccccc1	KCNQ2 block -6.1
CC(=O)N1CCOc2ccc(S(=O)(=O)N3CCC(C(=O)NCc4ccc(C)cc4)CC3)cc21	none
CCN(Cc1ccccc1)C(c1ccc(Cl)cc1)c1nnnn1C(C)(C)C (stereo not given)	none (no result: KCNQ2 enhance)
CC1=NN(C(=O)CSCc2ccccc2)C(O)(c2ccc(Cl)cc2)C1 (stereo not given)	none (no result: KCNQ2 enhance)
Cc1ccc(NC(=O)c2cc(C)nc3ccccc23)c(C)c1	KCNQ2 block -5.9
O=C(CCC(=O)Nc1ccccc1)NNC(=O)COc1ccccc1	none
CN(C)CCN(C(=O)c1ccc2ccccc2c1)c1nc2c(F)cccc2s1	none (no result: KCNQ2 enhance)
COc1ccc(CCNCC(O)COc2ccc(Cl)cc2)cc1OC (stereo not given)	none
Cc1ccc(S(=O)(=O)N2CCCC2)cc1C(=O)NCCN1CCOCC1	none
